# According to PubChem BioAssay (NCI):
# Compounds without any hit were thinned out: in the full panel of roughly 79,000, 15% have a hit. Unmarked numbers belong to inactive results. Active and inactive are the calls of the source. Rule as the data show it: active = growth inhibition above about 70%; inactive = the rest.
# How the values were obtained:
# [1] = NCI Yeast Anticancer Drug Screen. Data for the rad52 strain (AID 147);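 also: 0% = growth of vehicle-treated control cultures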; details: S. cerevisiae rad52 mutant growth inhibition, stronger effect = higher value
# Procedure, shortened: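 Here a repair-compromised yeast strain receives each compound; its growth is then quantified and normalised to vehicle-only controls.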
# [2] = NCI Yeast Anticancer Drug Screen. Data for the wt1 strain (AID 149);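 also: 0% = growth of vehicle-treated wt1 cultures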; details: S. cerevisiae wt1 strain (SPY 50644) growth inhibition, stronger effect = higher value
# Procedure, shortened: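 The wt1 strain was treated with compounds, and growth was compared with vehicle-treated cultures to give inhibition.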
# [3] = NCI Yeast Anticancer Drug Screen. Data for the mgt1 strain (AID 153); details: S. cerevisiae mgt1 mutant growth inhibition, stronger effect = higher value
# Procedure, shortened: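 Measured: inhibition of mgt1 yeast growth by compound, normalized to vehicle-treated cultures.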
# [4] = NCI Yeast Anticancer Drug Screen. Data for the rad50 strain (AID 155);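 also: 0% = growth of vehicle-only cultures of the same strain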; details: S. cerevisiae rad50 strain growth inhibition, stronger effect = higher value
# Procedure, shortened: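 Cells are treated with compound, grown, and their growth is then scored against vehicle-only cultures of the same repair-deficient yeast strain.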
# [5] = NCI Yeast Anticancer Drug Screen. Data for the mec2-1 strain (AID 157); details: S. cerevisiae mec2-1 strain, stronger effect = higher value
# Procedure, shortened: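 Using mec2-1 yeast: add compound, measure growth, express inhibition versus vehicle-treated cultures.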
# [6] = NCI Yeast Anticancer Drug Screen. Data for the sgs1 mgt1 strain (AID 161);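 also: 0% = growth of cultures given vehicle only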; details: S. cerevisiae sgs1 mgt1 strain, stronger effect = higher value
# Procedure, shortened: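 Compounds are added to genetically altered yeast, and growth is compared with cultures given vehicle alone to give percent inhibition.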
# [7] = NCI Yeast Anticancer Drug Screen. Data for the CLN2oe strain (AID 163);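 also: 0% = growth of vehicle-only control cultures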; details: S. cerevisiae CLN2oe strain, stronger effect = higher value
# Procedure, shortened: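 Whole-cell yeast growth assay. A strain engineered for altered cell-cycle control received compound, and inhibition relative to vehicle-treated cultures was recorded.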
# [8] = NCI Yeast Anticancer Drug Screen. Data for the cln2 rad14 strain (AID 165);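 also: 0% = growth equal to vehicle treated cultures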; details: S. cerevisiae cln2 rad14 strain, stronger effect = higher value
# Procedure, shortened: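 Yeast strain cln2 rad14, bearing defects in cell cycle control and DNA repair, serves as the test system; values reflect growth inhibition compared with vehicle.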
# [9] = NCI Yeast Anticancer Drug Screen. Data for the bub3 strain (AID 167); details: S. cerevisiae bub3 mutant strain, stronger effect = higher value
# Procedure, shortened: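 Part of a panel of yeast mutants defective in DNA damage repair or cell cycle regulation. Each strain is grown with compound, and inhibition is calculated relative to solvent-treated cultures.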
# [10] = NCI Yeast Anticancer Drug Screen. Data for the wt2 strain (AID 169);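 also: 0% = growth of vehicle-treated yeast cultures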; details: S. cerevisiae wt2 strain growth inhibition, stronger effect = higher value
# Procedure, shortened: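 Treated yeast vs. vehicle-treated yeast: growth inhibition determined.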
# [11] = NCI Yeast Anticancer Drug Screen. Data for the sgs1 strain (AID 173);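 also: 0% = growth of vehicle-only control cultures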; details: S. cerevisiae sgs1 mutant, stronger effect = higher value
# Procedure, shortened: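 A genetically defined yeast mutant is incubated with the test compound, and its growth is compared to that of the same strain given vehicle.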
# [12] = NCI Yeast Anticancer Drug Screen. Data for the mlh1 rad18 strain (AID 175); details: S. cerevisiae mlh1 rad18 strain growth inhibition, stronger effect = higher value
# Procedure, shortened: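 Steps: expose repair-defective yeast to compound; measure growth; express inhibition against vehicle-treated controls.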
# [13] = NCI Yeast Anticancer Drug Screen. Data for the rad50EPP+ strain (AID 151);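 also: 0% = growth of vehicle-treated control cultures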; details: S. cerevisiae rad50 mutant strain, stronger effect = higher value
# Procedure, shortened: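 Read-out is yeast growth inhibition relative to vehicle; cells used were the rad50EPP+ strain.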
# [14] = NCI Yeast Anticancer Drug Screen. Data for the rad14 strain (AID 159);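 also: 0% = growth of vehicle-treated control cultures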; details: S. cerevisiae rad14 strain growth inhibition, stronger effect = higher value
# Procedure, shortened: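 Readout: yeast growth inhibition, referenced to vehicle-only cultures. Strain bears a defined alteration in DNA damage repair.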
# [15] = NCI Yeast Anticancer Drug Screen. Data for the mlh1 strain (AID 171);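 also: 0% = growth of vehicle-treated control cultures of the same strain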; details: S. cerevisiae mlh1 strain growth inhibition, stronger effect = higher value
# Procedure, shortened: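 A yeast strain with a defined genetic lesion serves as the test organism. Cultures receive compound or vehicle, and growth is measured.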
# [16] = NCI Yeast Anticancer Drug Screen. Data for the rad18 strain (AID 177); details: S. cerevisiae rad18 mutant growth inhibition, stronger effect = higher value
# Procedure, shortened: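 Measured value is growth inhibition of a yeast strain bearing a DNA repair alteration, referenced to vehicle-treated cells.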
# [17] = at 5.0 µM (retest, dose inferred, filed as 0.5)
# [18] = at 50.0 µM (retest, dose inferred, filed as 5.0)
compound,measurement,setting,value
O=[N+]([O-])c1cc(S(=O)(=O)F)ccc1Cl,growth inhibition,[1]; at 1.2 µM,20%
same,growth inhibition,[1]; at 3.7 µM,24%
same,growth inhibition,[1]; at 11.0 µM,49%
same,growth inhibition,[1]; at 33.0 µM,94% (active)
same,growth inhibition,[1]; at 100.0 µM,98% (active)
same,growth inhibition,[2]; at 1.2 µM,27%
same,growth inhibition,[2]; at 3.7 µM,28%
same,growth inhibition,[2]; at 11.0 µM,9%
same,growth inhibition,[2]; at 33.0 µM,93% (active)
same,growth inhibition,[2]; at 100.0 µM,99% (active)
same,growth inhibition,[3]; at 1.2 µM,11%
same,growth inhibition,[3]; at 3.7 µM,20%
same,growth inhibition,[3]; at 11.0 µM,18%
same,growth inhibition,[3]; at 33.0 µM,93% (active)
same,growth inhibition,[3]; at 100.0 µM,99% (active)
same,growth inhibition,[4]; at 1.2 µM,18%
same,growth inhibition,[4]; at 3.7 µM,20%
same,growth inhibition,[4]; [17],51%
same,growth inhibition,[4]; at 11.0 µM,38%
same,growth inhibition,[4]; at 33.0 µM,94% (active)
same,growth inhibition,[4]; [18],57%
same,growth inhibition,[4]; at 50.0 µM,92.5% (active)
same,growth inhibition,[4]; at 100.0 µM,100% (active)
same,growth inhibition,[5]; at 1.2 µM,27%
same,growth inhibition,[5]; at 3.7 µM,25%
same,growth inhibition,[5]; [17],50%
same,growth inhibition,[5]; at 11.0 µM,35%
same,growth inhibition,[5]; at 33.0 µM,95% (active)
same,growth inhibition,[5]; [18],62%
same,growth inhibition,[5]; at 50.0 µM,94.5% (active)
same,growth inhibition,[5]; at 100.0 µM,100% (active)
same,growth inhibition,[6]; [17],11%
same,growth inhibition,[6]; [18],100% (active)
same,growth inhibition,[6]; at 50.0 µM,93.4% (active)
same,growth inhibition,[7]; at 1.2 µM,26%
same,growth inhibition,[7]; at 3.7 µM,20%
same,growth inhibition,[7]; at 11.0 µM,39%
same,growth inhibition,[7]; at 33.0 µM,93% (active)
same,growth inhibition,[7]; at 100.0 µM,98% (active)
same,growth inhibition,[8]; [17],27%
same,growth inhibition,[8]; [18],100% (active)
same,growth inhibition,[8]; at 50.0 µM,92.4% (active)
same,growth inhibition,[9]; at 1.2 µM,-10%
same,growth inhibition,[9]; at 3.7 µM,-6%
same,growth inhibition,[9]; [17],39%
same,growth inhibition,[9]; at 11.0 µM,1%
same,growth inhibition,[9]; at 33.0 µM,90% (active)
same,growth inhibition,[9]; [18],99% (active)
same,growth inhibition,[9]; at 50.0 µM,93.2% (active)
same,growth inhibition,[9]; at 100.0 µM,98% (active)
same,growth inhibition,[10]; at 1.2 µM,-11%
same,growth inhibition,[10]; at 3.7 µM,-4%
same,growth inhibition,[10]; at 11.0 µM,17%
same,growth inhibition,[10]; at 33.0 µM,85% (active)
same,growth inhibition,[10]; at 100.0 µM,98% (active)
same,growth inhibition,[11]; at 1.2 µM,6%
same,growth inhibition,[11]; at 3.7 µM,13%
same,growth inhibition,[11]; at 11.0 µM,50%
same,growth inhibition,[11]; at 33.0 µM,97% (active)
same,growth inhibition,[11]; at 100.0 µM,98% (active)
same,growth inhibition,[12]; [17],32%
same,growth inhibition,[12]; [18],54%
same,growth inhibition,[12]; at 50.0 µM,92.8% (active)
CN(N=O)C(=O)NNC(=O)N(C)N=O,growth inhibition,[2]; at 1.2 µM,0%
same,growth inhibition,[2]; at 3.7 µM,1%
same,growth inhibition,[2]; at 11.0 µM,5%
same,growth inhibition,[2]; at 33.0 µM,16%
same,growth inhibition,[2]; at 100.0 µM,38%
same,growth inhibition,[13]; at 1.2 µM,3%
same,growth inhibition,[13]; at 3.7 µM,16%
same,growth inhibition,[13]; at 11.0 µM,62%
same,growth inhibition,[13]; at 33.0 µM,93% (active)
same,growth inhibition,[13]; at 100.0 µM,95% (active)
same,growth inhibition,[3]; at 1.2 µM,9%
same,growth inhibition,[3]; at 3.7 µM,28%
same,growth inhibition,[3]; at 11.0 µM,51%
same,growth inhibition,[3]; at 33.0 µM,88% (active)
same,growth inhibition,[3]; at 100.0 µM,96% (active)
same,growth inhibition,[4]; at 1.2 µM,6%
same,growth inhibition,[4]; at 3.7 µM,23%
same,growth inhibition,[4]; [17],21%
same,growth inhibition,[4]; at 11.0 µM,56%
same,growth inhibition,[4]; at 33.0 µM,92% (active)
same,growth inhibition,[4]; [18],95% (active)
same,growth inhibition,[4]; at 50.0 µM,94.9% (active)
same,growth inhibition,[4]; at 100.0 µM,96% (active)
same,growth inhibition,[5]; at 1.2 µM,-2%
same,growth inhibition,[5]; at 3.7 µM,3%
same,growth inhibition,[5]; [17],10%
same,growth inhibition,[5]; at 11.0 µM,22%
same,growth inhibition,[5]; at 33.0 µM,61%
same,growth inhibition,[5]; [18],85% (active)
same,growth inhibition,[5]; at 50.0 µM,38.2%
same,growth inhibition,[5]; at 100.0 µM,96% (active)
same,growth inhibition,[14]; at 1.2 µM,-2%
same,growth inhibition,[14]; at 3.7 µM,18%
same,growth inhibition,[14]; at 11.0 µM,5%
same,growth inhibition,[14]; at 33.0 µM,22%
same,growth inhibition,[14]; at 100.0 µM,57%
same,growth inhibition,[6]; [17],74% (active)
same,growth inhibition,[6]; [18],96% (active)
same,growth inhibition,[6]; at 50.0 µM,91.6% (active)
same,growth inhibition,[8]; [17],-32%
same,growth inhibition,[8]; [18],18%
same,growth inhibition,[8]; at 50.0 µM,11.7%
same,growth inhibition,[9]; at 1.2 µM,-9%
same,growth inhibition,[9]; at 3.7 µM,5%
same,growth inhibition,[9]; [17],-11%
same,growth inhibition,[9]; at 11.0 µM,-6%
same,growth inhibition,[9]; at 33.0 µM,15%
same,growth inhibition,[9]; [18],27%
same,growth inhibition,[9]; at 50.0 µM,1.9%
same,growth inhibition,[9]; at 100.0 µM,39%
same,growth inhibition,[10]; at 1.2 µM,-3%
same,growth inhibition,[10]; at 3.7 µM,-2%
same,growth inhibition,[10]; at 11.0 µM,1%
same,growth inhibition,[10]; at 33.0 µM,16%
same,growth inhibition,[10]; at 100.0 µM,49%
same,growth inhibition,[15]; at 1.2 µM,-1%
same,growth inhibition,[15]; at 3.7 µM,-3%
same,growth inhibition,[15]; at 11.0 µM,7%
same,growth inhibition,[15]; at 33.0 µM,31%
same,growth inhibition,[15]; at 100.0 µM,68%
same,growth inhibition,[12]; [17],6%
same,growth inhibition,[12]; [18],89% (active)
same,growth inhibition,[12]; at 50.0 µM,67%
same,growth inhibition,[16]; at 1.2 µM,71% (active)
same,growth inhibition,[16]; at 3.7 µM,95% (active)
same,growth inhibition,[16]; at 11.0 µM,96% (active)
same,growth inhibition,[16]; at 33.0 µM,96% (active)
same,growth inhibition,[16]; at 100.0 µM,96% (active)
